IL-1B inflam inh: inhibitors of inflammasome signaling (IL-1 beta secretion); THP-1 LPS/ATP IL-1B secretion, AlphaLISA, 16 h; stronger effect = lower value; activity change, % at 57.5 µM; hit rate 4.7% among 360,000; AID 743279; in the data active = activity change below about -50%; inconclusive = mostly about -30% to -49%
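Secreted IL-1B measured by AlphaLISA bead assay after 16 h compound exposure of THP-1 cells; compounds (final up to 57.5 uM) added 1 h before LPS (250 ng/mL) and ATP (1.25 mM) stimulation; lower signal means less secretion.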
DT40 TDP1 no CPT: qHTS for Inhibitors of human tyrosyl-DNA phosphodiesterase 1 (TDP1): qHTS in cells in absence of CPT. DT40 Tdp1-/- hTDP1 cells, no CPT, ATP luminescence, 48 h. Potency, µM (doses to about 46.2 µM), for the others: at the top dose activity change, negative = growth inhibition, usual class: inhibitors. hit rate 15% among 420,000. AID 686978, 2013; note: potency is the fitted concentration of half-maximal effect; nearly all actives have a fitted effect of over 55% in size
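DT40 Tdp1-/-;hTDP1 cells, no CPT (DMSO vehicle only), 400 cells/well; compounds pin-transferred; ≥48 hr, 37 °C; CellTiter-Glo 30 min RT dark, luminescence read.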
DT40 TDP1 CPT: DT40-hTDP1 cell growth loss with CPT; hit rate 12% among 420,000; chicken DT40 Tdp1-/-;hTDP1 cells + 20 nM CPT, ATP luminescence, 48 h; AID 686979; Potency, µM (top dose mostly 46.2 µM), inactives show top-dose activity change, negative = growth inhibition, actives largely listed as inhibitors; note: potency is the fitted concentration of half-maximal effect; nearly all actives have a fitted effect of over 55% in size
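Chicken DT40 Tdp1-/- cells stably complemented with human TDP1 were seeded at 400 cells/well in medium containing 20 nM camptothecin, exposed to pin-transferred compounds, and grown at 37 °C for at least 48 hr. Viability was read as ATP luminescence.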
TDP1 inh: blocks human tyrosyl-DNA phosphodiesterase 1; Q9NUW8; recombinant TDP1, AlphaScreen DNA substrate cleavage; Potency, µM (top dose mostly 130 µM), for inactives: at the top dose activity change, negative = inhibition, hits mostly inhibitors; hit rate 0.28% among 350,000; note: potency is the fitted concentration of half-maximal effect; nearly all actives have a fitted effect of over 40% in size
Target sequence (Q9NUW8 whole entry, looked up): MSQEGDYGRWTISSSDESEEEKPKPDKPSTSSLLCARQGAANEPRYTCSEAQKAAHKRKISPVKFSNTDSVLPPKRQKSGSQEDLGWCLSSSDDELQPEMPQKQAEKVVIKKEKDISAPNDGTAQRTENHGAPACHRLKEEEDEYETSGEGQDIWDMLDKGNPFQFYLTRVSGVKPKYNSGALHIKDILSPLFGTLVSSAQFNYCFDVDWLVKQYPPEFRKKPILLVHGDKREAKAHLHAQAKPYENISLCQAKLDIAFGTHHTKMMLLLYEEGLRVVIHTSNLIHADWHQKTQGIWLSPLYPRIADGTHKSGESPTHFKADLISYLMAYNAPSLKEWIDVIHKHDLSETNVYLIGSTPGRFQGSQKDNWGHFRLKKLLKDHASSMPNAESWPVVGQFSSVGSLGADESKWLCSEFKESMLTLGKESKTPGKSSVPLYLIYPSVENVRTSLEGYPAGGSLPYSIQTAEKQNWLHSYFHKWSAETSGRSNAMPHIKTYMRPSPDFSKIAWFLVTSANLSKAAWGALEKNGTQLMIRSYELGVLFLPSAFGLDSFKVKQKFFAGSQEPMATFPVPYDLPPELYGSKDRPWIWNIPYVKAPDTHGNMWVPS
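Enzyme-compound mixtures sat 15 min at room temperature, followed by a 5 min reaction with 15 nM final substrate and 10 min with AlphaScreen beads. Recombinant human Tdp1 was used at 1 nM final.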
ELG1 repair inh: blocks ELG1-dependent DNA repair in HEK293T cells. hit rate 2.3% among 330,000. HEK293T ELG1-luciferase reporter, luminescence, 16 h; DNA damage induced by 5-fluorouridine. AID 504467. Potency, µM (titrated, usually from 46.1 µM), for inactives: at the top dose activity change, negative = inhibition, actives largely listed as inhibitors; note: potency is the fitted concentration of half-maximal effect; nearly all actives have a fitted effect of over 55% in size
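Cells (2,000 per well) received 5-fluorouridine plus test compound or DMSO and were incubated 16 hr at 37 °C, 5% CO2. Luciferase activity was read by luminescence 30 min after ONE-Glo addition; signal suppression marked inhibition of damage-induced ELG1 function.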
Giardia kill: kills Giardia lamblia; AID 540267; hit rate 0.15% among 340,000; activity change, % at 7.66 µM, hits read low; Giardia lamblia trophozoite viability; in the data active = activity change below about -80%; inconclusive = between about -30% and that limit;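 note: parasites exposed to compound for two days anaerobically before the ATP read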
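Killing of trophozoites was scored by loss of ATP luminescence after a 48 hrs anaerobic exposure to compounds at 37 deg C, using 100 cells per well.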
Active calls of the source: *; i = inactive; ? = inconclusive; / = no result given; [ ] = remark or other dose. Compounds with a hit are over-represented: about 19% of the library has one in this group of screens. Unless noted, calls come from the whole dose curve; as a rule, active = well fitted curve in the direction sought with a large enough effect; inconclusive = small, poorly fitted or top-dose-only effect, or another doubt; inactive = no such curve, though single readings can be large; an effect the other way counts as inactive or inconclusive. % is set by controls: 0 for no effect and ±100 for the full control effect.

SMILES	IL-1B inflam inh	DT40 TDP1 no CPT	DT40 TDP1 CPT	TDP1 inh	ELG1 repair inh	Giardia kill
Cn1cccc1C(=O)N1CCC2(CC1)CCN(c1ccccn1)CC2	/	14.6µM*	?	/	/	/
COc1ccccc1NC(=O)CC(c1ccc(OC(C)C)cc1)c1ccccc1OC (stereo not given)	10.4	20.6µM*	16.4µM*	0.6%	8.2µM*	-9.5
Cc1onc(-c2ccccc2Cl)c1C(=O)OCC(=O)N1CCCCC1	-14.2	-28.9%	-21.0%	-3.1%	10.9%	7.6
Cc1nc(COc2ccc(C(=O)NCc3ccccc3CN3CCCCC3)cc2)cs1	0.0	23.1µM*	?	4.0%	?	5.3
CC(=O)c1c2c3c(cccc3n(C)c1=O)C(=O)c1ccccc1-2	9.8	-6.3%	0.3%	/	-8.7%	7.4
CC[C@H](C)[C@H](NC(=O)[C@@H]1CCCN1C(=O)[C@H](Cc1cnc[nH]1)NC(=O)[C@@H](NC(=O)[C@H](Cc1ccc(O)cc1)NC(=O)[C@@H](NC(=O)[C@H](CCCN=C(N)N)NC(=O)CNC)C(C)C)[C@@H](C)CC)C(=O)O	/	/	/	10.2%	/	/
CCCOc1ccc2nc(NC(=O)OC)[nH]c2c1	/	0.15µM*	0.0944µM*	5.5%	?	/
COc1ccc(C(CNC(=O)c2c(C)nn(Cc3ccc(C)cc3)c2Cl)N2CCOCC2)cc1 (stereo not given)	-81.5*	23.1µM*	?	1.5%	20.6µM*	13.9
COc1ccccc1NC(=O)Cn1c(=O)n(CCc2c[nH]c3ccccc23)c(=O)c2cccnc21	-10.3	-62.3%	?	0.0%	?	4.0
O=C(CSc1c2c(nc3cc(Cl)ccc13)CCCC2)N1CCN(c2ccccc2F)CC1	/	6.51µM*	10.3µM*	-1.3%	/	/
Cc1ccc(-c2onc(C)c2C)cc1S(=O)(=O)N1CCc2ccccc21	/	23.1µM*	13µM*	0.0%	/	/
COc1ccc(NC(=O)C2Cc3c(-c4cccc(C(C)=O)c4)ccnc3O2)cn1 (stereo not given)	59.2	2.91µM*	2.59µM*	/	/	/
COc1ccc(-n2c(O)c(C=Nc3ccccc3)c3ccccc3c2=O)cc1	13.8	-16.7%	?	4.9%	4.2%	-15.0
CCCCCc1ccc(-c2cn(CCCOCc3ccccc3)nn2)cc1	-15.3	22.4µM*	?	/	-7.2%	34.5
O=C(NNc1ncccc1-n1cccc1)c1ccc(Cl)cc1	-19.7	7.31µM*	?	-1.3%	?	8.5
CCCCOc1ccc(CNC(=O)Cc2ccc(NC(=O)N3CCCCc4ccccc43)cc2)cc1	/	16.4µM*	14.6µM*	8.4%	/	/
CCOC(=O)N1CCN(CC(=O)Nc2c(C(=O)OC)[nH]c3cc(C)ccc23)CC1	32.5	?	?	0.0%	-19.0%	2.9
CC1CCN(CCOc2ccc(Cl)c(Cl)c2)CC1	-20.1	-8.1%	1.0%	0.0%	-2.6%	1.6
Cc1cccc(C(=O)NN(C)c2nc(-c3ccccc3)nnc2C(F)(F)F)c1	4.5	2.59µM*	20.6µM*	2.0%	-7.0%	-1.4
COc1ccc(-c2cc3nc(C)c(CCC(=O)N4CCN(c5ccccn5)CC4)c(C)n3n2)c(OC)c1	-28.4	16.4µM*	?	3.4%	?	1.6
Cc1ccc(N2CCN(C(=S)Nc3ccccc3)CC2)cc1	-8.1	?	-8.8%	5.3%	8.2%	-29.0
COc1cccc(N2CCN(Cc3cc(=O)oc4cc(C)ccc34)CC2)c1	/	?	?	0.0%	/	/
O=C(Nc1cccc(OCC(=O)N2CCOCC2)c1)c1cccc(Cl)c1	37.3	5.0%	5.9%	2.1%[56.1 µM]	-7.5%	11.5
CC(OC(=O)c1ccco1)C(=O)Nc1ccc(C(F)(F)F)cc1 (stereo not given)	-8.8	25.9µM*	10.3µM*	0.3%	6.9%	-22.2
O=C1c2ccccc2C(=O)N1CCCCc1cn(C[C@H]2CC[C@H](Cn3cc(CCCCN4C(=O)c5ccccc5C4=O)nn3)O2)nn1	-6.6	20.6µM*	?	-0.1%[56.1 µM]	8.2µM*	-8.5
COc1cccc(OC)c1OCCCOc1ccc(C)cc1Br	-0.6	?	-21.5%	8.2%	-1.1%	8.3
O=C(CCNS(=O)(=O)c1ccccc1)OCC(=O)c1ccc(Cl)cc1	-0.1	3.3%	2.2%	/	?	4.5
COc1cccc(-c2ccc3ncnc(NCc4cc(C)cs4)c3c2)c1	/	/	/	2.1%	?	-7.4

Screening data as filed in PubChem.
